Source: PubChem BioAssay AID463173 (ICCB-Longwood Screening Facility, Harvard Medical School, 2010)
The whole screen tested about 52,000 compounds, of which about 4,300 (8.3%) were called active. No stated cut-off is given here; in the data, active means survival mostly below about 52% (no sharp cut-off); inactive means mostly above about 56%. The entries come from a sample that favours actives as a whole.

What follows are molecules tested on DeltatarO mutant (assay: S. aureus survival, RN4220 and DeltatarO strains – OD600, teichoic acid synthesis inhibitors, primary screen (AID 463173)). Conditions: S. aureus RN4220 wild type/DeltatarO growth, OD600, 18 h, active compounds read low, screened at 18.75 µg/mL (by protocol).

| SMILES | survival |
| --- | --- |
| Cc1cccc(C)c1OCC(=O)NCC1(N(C)C)CCCCC1 | 86% (inactive) |
| Cc1ccc(NC(=O)CN2C(=O)c3ccccc3Sc3ccc(C(=O)N4CCCC4)cc32)cc1 | 76% (inactive) |
| Cc1ccccc1Cn1c(CN2CCC(C(=O)NCc3ccc(Cl)cc3)CC2)cc2ccccc21 | 67% (inactive) |
| O=C(NCCc1nc2ccccc2n1Cc1ccc(Cl)cc1Cl)c1ccco1 | 49% (active) |
| CC1CCc2c(sc(NC(=O)CCCOc3ccc(C(C)(C)C)cc3)c2C(N)=O)C1 (stereo not given) | 60% (inactive) |
| O=C(c1noc2c1CCCCC2)N1CCN(c2cccc(Cl)c2)CC1 | 69% (inactive) |
| CCC(C)(C)n1nnnc1CN(Cc1ccc(Cl)cc1)CC1CCCO1 (stereo not given) | 76% (inactive) |
| CCCCOC(=O)c1ccc(NC2=NS(=O)(=O)c3ccccc32)cc1 | 66% (inactive) |
| COc1ccc(OC)c(C2Nc3c(C)cc(C)cc3-c3cc(C)nn32)c1 (stereo not given) | -3% (active) |
| O=C(CN1CCN(S(=O)(=O)c2cc(Cl)ccc2Cl)CC1)Nc1cccc(F)c1 | 92% (inactive) |
| CCOC(=O)c1ccc(NC(=O)Cn2cc(C(=O)C3CC3)c3ccccc32)cc1 | 68% (inactive) |
| Cc1ccc2c(=O)cc(C(=O)Nc3sc4c(c3C(=O)NCC3CCCO3)CCCC4)oc2c1 (stereo not given) | 71% (inactive) |
| COC(=O)c1ccccc1NC(=O)Cn1c(=O)n(CCC(=O)NCc2ccccc2OC)c(=O)c2ccccc21 | 82% (inactive) |
| Cc1ccc(OCCCC(=O)Nc2ccc3c(c2)OCO3)cc1 | 100% (inactive) |
| O=C(CSc1nc2nccnc2c(=O)n1CCc1c[nH]c2ccccc12)Nc1ccc(F)cc1 | 29% (active) |
| CCOc1ccc(NC(=O)c2cc3nc(-c4ccc(OC)cc4)cc(C(F)(F)F)n3n2)cc1 | 134% (inactive) |
| COc1ccc(C2C=C(c3ccccc3)Nc3nc(NC(C)=O)nn32)cc1 (stereo not given) | 53% (inactive) |
| Cc1ccc(-c2nnn3c2nc(NCCc2ccc(Cl)cc2)c2ccccc23)cc1 | 82% (inactive) |
| CC(C)n1c(SCc2ccccc2)nnc1C1CCCN(CC(N)=O)C1 (stereo not given) | 96% (inactive) |
| CCC1(CC)Cc2ccccc2-c2nc(NN)n(Cc3ccccc3)c(=O)c21 | 48% (active) |
| O=C(O)c1ccc(NC(=O)c2cc3ccccc3o2)cc1 | 59% (inactive) |
| Cc1ccc(OCc2cc(=O)n3cc(C)sc3n2)c(C)c1 | 59% (inactive) |
| COCCNc1ccc(-c2nc(-c3ccncc3)no2)cc1[N+](=O)[O-] | 77% (inactive) |

| SMILES | survival |
| --- | --- |
| Cc1nc2nc(SCC(=O)NC3CCC(C)CC3)nn2c(C)c1Cc1ccccc1Cl (stereo not given) | 83% (inactive) |
| COc1ccc(N2C(=O)CS(=O)(=O)C23C(=O)N(Cc2ccccc2F)c2ccccc23)cc1Cl (stereo not given) | 75% (inactive) |
| CCN1C(=C(C#N)C#N)C=Cc2cc(C)ccc21 | 70% (inactive) |
| CCCC(=O)Nc1cc(-c2nc3cccnc3s2)ccc1C | 109% (inactive) |
| CC(C)c1ccc(C(=O)Nc2ccc(-c3nc4ccccc4s3)c(Cl)c2)cc1 | 216% (inactive) |
| CCOc1ccc(-n2c(=O)c3c(C)c(C)sc3n(CC(=O)Nc3ccc(CC)cc3)c2=O)cc1 | 46% (active) |
| CC(=O)c1cccc(NC(=O)C(CC(C)C)NS(=O)(=O)c2ccc3c(c2)CCN3C(C)=O)c1 (stereo not given) | 115% (inactive) |
| COc1ccccc1OCCSc1nc2ccccc2n1CC(=O)N1CCOCC1 | 94% (inactive) |
| CCOc1ccc(CNC(=O)c2cc3ccccn3n2)cc1OC | 74% (inactive) |
| CCOC(=O)c1cc2occc2n1CCc1ccccc1 | 101% (inactive) |
| O=C(CCCCn1c(=O)c2ccccc2n(Cc2ccccc2F)c1=O)NCc1ccccc1Cl | 97% (active) |
| CCCOc1ccc(NC(=O)CC2C(=O)N(c3ccccc3)C(=O)N2Cc2ccc(F)cc2)cc1 (stereo not given) | 17% (active) |
| COc1ccc(NC(=O)c2ccc3oc(=O)c(S(=O)(=O)c4ccc(C)cc4)cc3c2)cc1OC | 90% (inactive) |
| O=S(=O)(Nc1ccc2nc(-c3ccc(F)cc3)oc2c1)c1ccccc1 | 32% (active) |
| COc1ccc2oc(=O)cc(CN3CCN(C(=O)c4ccccc4F)CC3)c2c1 | 36% (active) |
| COc1ccc(-n2cc(C(=O)NCc3cccc(OC)c3)c3ccccc3c2=O)cc1 | 110% (inactive) |
| COc1ccccc1Cc1nc2ccccc2[nH]c1=O | 54% (inactive) |
| COc1ccc(-c2cn3c(n2)sc2cc(C(=O)NCCc4ccc(OC)cc4OC)ccc23)cc1 | 65% (inactive) |
| Cc1cc(OC(C)C(=O)N(Cc2ccc(N(C)C)cc2)Cc2ccco2)ccc1Cl (stereo not given) | 67% (inactive) |
| Cc1ccc(CSc2n[nH]c(-c3ccccc3O)n2)cc1 | 62% (inactive) |
| O=C(CCCn1c(=O)c2cccn2c2ccc(F)cc21)NCc1ccc(Cl)cc1 | 38% (active) |
| Cc1cc(C)cc(OCC(=O)Nc2ccc(-c3nc4ccccc4s3)cc2)c1 | 68% (inactive) |
| COC(=O)c1ccc2c(=O)n(CCCCCC(=O)N3CCN(c4ccc(Cl)cc4)CC3)c(=O)[nH]c2c1 | 116% (inactive) |

| SMILES | survival |
| --- | --- |
| CN(C)c1ccc(C(CNC(=O)c2ccccc2F)N2CCc3ccccc32)cc1 (stereo not given) | 105% (inactive) |
| COc1cc(NC(=O)c2sc3nc4n(c(=O)c3c2C)CCCCC4)cc(OC)c1OC | 42% (active) |
| O=C(NCCc1ccccc1)C1CCC(CNS(=O)(=O)c2ccccc2)CC1 (stereo not given) | 91% (inactive) |
| CN(C)c1cc2c(cc1NC(=O)c1ccc(F)cc1)n(C)c(=O)n2C | 104% (inactive) |
| Cc1ccccc1CNC(=O)Cn1nc(C)c2nn(-c3ccc(Cl)cc3)c(C)c2c1=O | 37% (active) |
| O=C(Nc1cccnc1)Nc1c[nH]c2c(Cl)cccc2c1=O | 89% (inactive) |
| Cc1cc(/C=C(\C#N)C(=O)N2CCc3ccccc3C2)c(C)n1C | 87% (inactive) |
| COc1cccc(Nc2nc3ccc(C(=O)c4ccccc4)cc3n3c(C)nnc23)c1 | 85% (inactive) |
| Cc1cc(C)n(-c2nc3ccccc3nc2Nc2ccc(Cl)cc2Cl)n1 | 75% (inactive) |
| CCN(CC)c1cc(C)c2cc(NC(=O)/C=C/c3ccccc3Cl)ccc2n1 | 53% (inactive) |
| O=C(CSc1ncc(-c2ccccc2)[nH]1)Nc1cccc(C(F)(F)F)c1 | 12% (active) |
| Cc1cc(C)cc(N2C(=O)CSC23C(=O)N(CC(=O)Nc2ccc(F)cc2F)c2ccccc23)c1 (stereo not given) | 99% (inactive) |
| CCCCOC(=O)c1ccc(NC(=O)c2ccc3c(c2)CCN3S(C)(=O)=O)cc1 | 96% (inactive) |
| Cc1cc(C)c(NC(=O)C(=O)NCCc2csc(-c3ccc(F)cc3)n2)c(C)c1 | 67% (inactive) |
| COc1cc(NC(=O)Cn2c(=O)n(CC3CCCO3)c(=O)c3cc(OC)c(OC)cc32)cc(OC)c1 (stereo not given) | 94% (inactive) |
| Cc1cc(C)c(OCC(=O)Nc2cccc(-c3nc4ncccc4o3)c2)c(Br)c1 | 4% (active) |
| COc1ccc(NC(=O)CSc2ccc3nc(-c4ccccc4)cn3n2)cc1OC | 113% (inactive) |
| CCOC(=O)c1cccc(NC(=O)Cn2c(=O)c3cccn3c3ccccc32)c1 | 100% (inactive) |
| Cc1ccccc1-c1noc(CCC(=O)Nc2cccc(C)c2C)n1 | 88% (inactive) |
| CCc1ccc2oc(-c3ccc(NC(=O)c4cccc(Cl)c4Cl)cc3)nc2c1 | 63% (inactive) |
| O=C(Nc1nc2nc(-c3ccccc3)cc(=O)n2[nH]1)c1ccc(Cl)cc1 | 65% (inactive) |
| C=CCN(C(=O)c1ccc2c(c1)nnn2C)c1ccccc1 | 97% (inactive) |
| O=C(Oc1ccccc1-c1nc(-c2ccccc2)no1)c1ccccc1 | 85% (inactive) |

| SMILES | survival |
| --- | --- |
| COc1ccccc1NC(=O)c1c(NC(=O)c2ccccc2Cl)sc2c1CCC2 | 78% (inactive) |
| COc1cccc(-c2cc(C(=O)NCc3ccccc3)no2)c1 | 45% (active) |
| O=C(CSc1nc2c([nH]c3ccccc32)c(=O)n1-c1ccccc1)c1ccccc1 | 77% (inactive) |
| Cc1ccc(OCC(=O)Nc2ccc(S(=O)(=O)Nc3ncccn3)cc2)c(C(C)(C)C)c1 | 47% (active) |
| Cc1ccc2c(c1)-c1onc(C(=O)N(C)c3ccc(F)cc3)c1CO2 | 65% (inactive) |
| Cc1cccn2c(=O)c3cc(C(=O)NCc4ccccc4Cl)sc3nc12 | 62% (inactive) |
| CCOc1cccc(C(=O)Nc2nc3c(s2)CC(C(C)(C)C)CC3)c1 (stereo not given) | 77% (inactive) |
| Cn1c(=O)c2cc(C(=O)N3CCN(c4ccc(Cl)cc4)CC3)sc2c2ccccc21 | 56% (active) |
| CC(C)OCCCNC(=O)c1c2c(nc3ccccc13)C(=O)N(C1CCCCC1)C2 | 25% (active) |
| Cc1coc2c(C)c3oc(=O)c(CCC(=O)N4CCCCC4)c(C)c3cc12 | 44% (active) |
| O=C(N/N=C/c1ccccc1)C(O)c1ccccc1 (stereo not given) | 95% (inactive) |
| COc1cc(C(=O)N2CCN(CCc3ccccn3)CC2)cc(OC)c1OC | 66% (inactive) |
| O=C1C2C3C=CC(C3)C2C(=O)N1c1ccc(-c2nc3ccccc3o2)cc1 (stereo not given) | 89% (inactive) |
| COc1cccc(-c2nnc(SCC(=O)N3CCc4ccccc43)o2)c1 | 70% (inactive) |
| CC(C)OC(=O)c1c(NC(=O)C2c3ccccc3Oc3ccccc32)sc2c1CCCC2 | 93% (inactive) |
| CC(CNC(=O)CN1C(=O)c2cccnc2Oc2ccc(Cl)cc21)c1ccccc1 (stereo not given) | 90% (inactive) |
| Cc1ccc(Cn2c(CO)cnc2SCc2ccc(F)cc2)cc1 | 109% (inactive) |
| CCc1ccc2occ(CC(=O)Nc3sc4c(c3C(=O)OC)CCC4)c2c1 | 70% (inactive) |
| COc1ccc(NC(=O)c2sc3nc(-c4cc5ccc(OC)cc5oc4=O)[nH]c(=O)c3c2C)cc1 | 46% (active) |
| CCN1CCN(Cc2c(C)[nH]c3c(C)cc(C)cc3c2=O)CC1 | 59% (inactive) |
| COc1ccccc1CNC(=O)C1CCN(S(=O)(=O)c2ccc3[nH]c(=O)ccc3c2)CC1 | 102% (inactive) |
